# FMDV antiviral: foot and mouth disease virus antiviral activity. FMDV antiviral cell-based qHTS. Potency, µM (highest dose often 57.9 µM), for the others: top-dose activity change, negative = inhibition, usual class: inhibitors. hit rate 1.2% among 410,000; calls by dose curve; tested in HEK293T cells; also: read-out not given here; potency is read from the fitted curve at half-maximal effect; % is scaled to controls: 0 for no effect and ±100 for the full control effect; nearly all actives have a fitted effect of over 45% in size
# Shiga toxin inh: blocks Shiga toxin action in Vero cells; inhibition, % at 38.7 µM; Vero cells, Shiga toxin protein synthesis inhibition reporter; AID 2315; hit rate 9.2% among 290,000; in the data active = inhibition mostly above about 28%, no sharp cut-off; inactive = mostly below about 43%; also: 0% is about no effect
# CHX counter: counter-screen hit for Shiga toxin inhibitors, cycloheximide; cell reporter, cycloheximide protein synthesis inhibition counterscreen; max response, %; hit rate 12% among 300,000; in the data active = max response mostly above about 13%, no sharp cut-off; inactive = mostly below about 14%; also: read at 38.3 µM for the half of the compounds with a filed dose; 0% is about no effect
# Sm TGR inh: blocks Schistosoma mansoni thioredoxin glutathione reductase; purified TGR, DTNB reduction, TNB absorbance 405 nm; hit rate 3% among 360,000; Q962Y6; Potency, µM (top dose mostly 114 µM), without a hit: at the top dose activity change, negative = inhibition, most hits filed as inhibitors; active = well fitted inhibition curve with a large enough effect; inconclusive = small, poorly fitted or top-dose-only effect; inactive = no such curve, though single readings can be large or run the other way; also: potency is read from the fitted curve at half-maximal effect; % is scaled to controls: 0 for no effect and ±100 for the full control effect; nearly all actives have a fitted effect of over 60% in size
#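 TGR 20 nM + NADPH 100 uM (dispensed conc.), cpd preinc 15 min RT; start with NADPH (500 uM addition) then DTNB (15 mM addition). Kinetic TNB absorbance, 405 nm filter. Four-parameter Hill fit across titration.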
# The depositor's hits bear a star; ? = inconclusive; / = no result shown; + = active, no number; [ ] = remark or other dose. An excerpt weighted towards active compounds, which were near 12% of everything screened.
SMILES,FMDV antiviral,Shiga toxin inh,CHX counter,Sm TGR inh
CC(C)c1onc(C(=O)NCc2ccc(F)cc2)c1[N+](=O)[O-],15%,-5,-3,-16%
CCN(CC)CCNC(=O)c1ccc(-c2nc(CN3CCc4ccccc43)c(C)o2)cc1,?,/,/,5%
O=C(NNC(=S)Nc1ccccc1Cl)c1ccccc1Br,75%,74*,49*,-1%
C/C(=N\OC(=O)NC(C)C)c1sc(-c2ccccc2)nc1C,-16%,52,26*,0%
CCOC(=O)COc1nc2c(c(-c3ccco3)c1C#N)CCc1ccccc1-2,-24%,42*,19,0%
O=C(NC(=S)Nc1cccc2ncccc12)c1ccccc1,0%,97,30,8.9µM*
CCOC(=O)c1ccccc1NC(=O)CN(c1cc(C(F)(F)F)ccc1Cl)S(C)(=O)=O,?,/,/,16%
N#CC(C(=O)c1ccccc1)=C1SCCS1,28%,58*,35*,17%
COc1ccc(C)cc1C1=Nc2ccccc2C1(C)C,-23%,10,8,-5%
CCOc1ccc2nc(NC(=O)c3cccn(Cc4ccccc4Cl)c3=O)sc2c1,8%,/,/,11%
O=C(Cn1ncc2c([nH]c3ccccc32)c1=O)Nc1cc(F)ccc1F,15%,/,/,4%
CC(c1ccccc1)c1nnc(NC(=O)Nc2ccccc2)s1 (stereo not given),-21%,0,2,6%
COc1cccc(Cn2c(C)c(CNCc3ccccc3Cl)c(C(=O)O)c2C)c1,20%,/,/,-5%
CC(=O)Nc1ccc2c(c1)CC1(C(=O)N(C)C(=O)N(C)C1=O)C1CCCN21 (stereo not given),-5%,-15,-5,45µM*
CCc1cccc(NC(=O)C(NS(=O)(=O)c2ccc3nc(C)sc3c2)C(C)C)c1 (stereo not given),-6%,/,/,-3%
CN(C)/C=C/C(=O)c1ccc(OCCN(C)c2ccccn2)cc1,-5%,-3,-3,-3%
COc1ccccc1C(=O)Nc1ccccn1,42%,60*,36*,-9%
CCc1ccc(N(CC)C(=O)c2sc3nc4n(c(=O)c3c2C)CCCC4)cc1,?,/,/,10µM*
CC(C)C[C@H](CN)CC(=O)O,17%,/,/,/
O=C(NNC(=O)c1ccc(F)cc1F)c1ccc2c(c1)OCO2,65%,62*,48*,-9%
COc1ccc(CCNC(=O)c2cc3sccc3n2Cc2ccc(Cl)cc2)cc1OC,-19%,/,/,-3%
COc1ccc(C(=O)CC(=O)C(=O)Nc2cccc(C(C)=O)c2)cc1,4%,24,17*,3%
O=C(O)c1ccc(/C=N\Nc2ccccn2)cc1,34%,/,/,/
CCOc1ccc(Nc2ccc([N+](=O)[O-])c3nonc23)cc1,0%,56*,33*,-8%
CN(CCO)c1cc(N2CCCCC2)c2nonc2c1[N+](=O)[O-],19%,-6,-3,18µM*
SMILES,FMDV antiviral,Shiga toxin inh,CHX counter,Sm TGR inh
CC1CCN(S(=O)(=O)c2cc(C(=O)N3CCN(c4cccc(Cl)c4)CC3)n(C)c2)CC1,?,/,/,-4%
Cc1ccc(C(=O)N(CC(C)C)c2nc3ccccc3s2)o1,-15%,5,2,?
COc1ccc(NC(=O)CSC2=Nc3ccccc3C3=NC(CCC(=O)NCc4ccc(F)cc4)C(=O)N23)cc1Cl (stereo not given),-16%,/,/,-2%
O=C1C2CCCCN2C(=O)N1CCCCN1CCN(c2ccc([N+](=O)[O-])cc2)CC1 (stereo not given),20µM*,-1,-3,-5%
Cc1ccsc1/C=N/NC(=O)c1ccc(-n2cccc2)cc1,54%,66*,33*,30%
Nc1cc2nn(-c3ccccc3)nc2cc1Cl,0%,141*,32*,0%
CCOc1ccc(C(=O)Oc2c(Sc3ccccc3)c(C)nn2C(C)(C)C)cc1OCC,-26%,/,/,-6%
CCn1nnnc1SCC(=O)Nc1nc2ccc(OC)cc2s1,30%,+,25*,-4%
COc1cccc(-c2nc3ccccc3s2)c1,-55%,74*,38*,-4%
O=C(N/N=C/c1ccc[nH]1)c1ccc(O)cc1,25%,101*,28*,12%
COc1cccc(N(C(=O)c2nc3nccc(C)n3n2)c2nc3ccccc3s2)c1,3%,67,27*,4%
CCN(CC)c1ccc2cc(C(N)=O)c(=N)oc2c1,3%,42,41*,/
CCOC(=O)c1ccc2nc(NC(C)=O)sc2c1,24%,56,48*,-6%
Cc1ccc(-c2nc(CS(=O)CC(=O)NCCc3ccc(Cl)cc3)c(C)o2)cc1 (stereo not given),-12%,/,/,-5%
CCN1CCN(Cc2ccc(OC)c(OCc3ccccc3)c2)CC1,-21%,-5,-1,21%
Cc1nn(-c2ccccc2)c(C)c1/C=N/NC(=O)c1cnccn1,16%,40,16*,12%
Cc1ccc(NC(=O)CSCC(=O)N=c2sccn2C)cc1,3%,/,/,6%
CCN(CC)c1ccc(/C=N/NC(=O)c2c[nH]c3ccccc23)cc1,6%,40*,35*,-7%
CCN(CC(=O)NC(=O)NC1CCCCC1)Cc1nc2ccccc2c(=O)[nH]1,-15%,-6,-4,-24%
CCOc1ccc(C2N3CC4(C(C)C)CN2CC(C(C)C)(C3)C4=O)cc1OC (stereo not given),-20%,/,/,9%
C=CCOC(=O)C1=C(C)NC(C)=C(C(=O)OCC=C)C1c1ccc(C)o1,-23%,-5,11,16µM*
O=C(COC(=O)/C=C/c1ccccc1)Nc1cccnc1Cl,-4%,/,/,-10%
Cc1ccc(NC(=O)CCc2nc(-c3ccccc3F)no2)c(C)c1,0%,/,/,1%
COc1cc(C)ccc1OCCSc1nc2ccc(NC(C)=O)cc2s1,19%,/,/,-5%
Cc1ccc(CN2CCNC(=O)C2CC(=O)N(C)C(C2CC2)C2CC2)o1 (stereo not given),5%,26,2,25µM*
SMILES,FMDV antiviral,Shiga toxin inh,CHX counter,Sm TGR inh
CCOC(=O)CSc1nc2c([nH]c3ccccc32)c(=O)n1-c1ccc(OCC)cc1,0%,/,/,8%
CCOC(=O)c1c(C)[nH]c(C=Nc2ccccc2)c1O,/,1,16,32µM*
N#Cc1cccc(NC(=O)N2CC[C@@]3(CCCNC3)C2)c1,0%,/,/,/
Cc1ccc(N2Cc3ccccc3C2=O)cc1,21%,24,25*,-4%
O=C(N/N=C/c1c(Cl)cccc1Cl)c1n[nH]c2c1CCCC2,73%,132*,94*,-6%
O=C(Cc1ccc2c(c1)OCCO2)c1c(O)cc(O)cc1O,/,57*,32*,0%
COc1ccc(NC(=O)CSc2nc(-c3ccccc3)nc3c2Cc2c(CO)cnc(C)c2O3)cc1Cl,-12%,/,/,?
O=C(C1CCN(c2ncnc3c2nc2n3CCCCC2)CC1)N1CCN(c2cccc(Cl)c2)CC1,22µM*,-9,17,-13%
CCCCn1cnc2cc(NCc3ccncc3)ccc21,-6%,1,7,6%
CCOC(=O)Cn1c(=O)oc2cc(S(=O)(=O)N3CCN(c4ccc(F)cc4)CC3)ccc21,-24%,/,/,1%

# High-throughput results deposited in PubChem by National Center for Advancing Translational Sciences (NCATS).
